# Rows were chosen to be rich in hits. Some 2.5% of all compounds tested hit in one or more screens of this group.
# NSD2 inh: blocks human histone methyltransferase NSD2; hit rate 0.54% among 310,000; NSD2 peptide methylation, AlphaScreen, 120 min; O96028; inhibition, % at 12.5 µM; AID 743445; in the data active = inhibition above about 50%
# CASP6 VEID inh: caspase-6 (human) enzyme inhibition; inhibition, % at 12.5 µM; purified caspase-6, Z-VEID-R110 cleavage fluorescence; P55212; hit rate 0.53% among 350,000; AID 686996;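 active = mean inhibition across replicates at least about 35%, with every replicate also reaching that limit, limit read from the data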
# AF4-AF9 inh: blocks AF4 peptide binding to human AF9 | AID 651704 | P42568 | hit rate 0.47% among 350,000 | inhibition, % at 10 µM | AlphaScreen, biotin-AF4 peptide binding to FLAG-AF9;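 active = every replicate reaching a set inhibition limit, whatever the replicate mean, cut at about 25% in these data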
# Ecoli rRNA inh: selective bacterial rRNA inhibition in E. coli; hit rate 1.6% among 350,000; GFP signal change (wild-type ribosome), % (no concentration beside the values); AID 720706; E. coli WT GFP vs humanized-ribosome RFP mutants, fluorescence, 24 h; hits give low values; DMSO median 0, no signal -100;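 active = significant combined selectivity score with lowered wild-type GFP, culture density cut under 30%, mutant RFP and density less affected; inactive = any of these conditions unmet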
# RAD52 inh: inhibitors of human RAD52 DNA annealing; recombinant RAD52 DNA annealing, FRET fluorescence; AID 651710; hit rate 0.46% among 360,000; inhibition, % at 18.7 µM;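 active = every replicate showing at least 50% inhibition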
# AlphaScreen art: AlphaScreen assay artifact in NSD2 counter-screen; shares compounds with NSD2 inh; AlphaScreen artifact counterscreen, preloaded methylated H4 peptide; AC35, µM (series often up to 10 µM); hit rate 9.4% among 1,500; AID 1053174; call rule not given here
# A number is an active result; n = inactive; x = not tested or not shown.
SMILES,NSD2 inh,CASP6 VEID inh,AF4-AF9 inh,Ecoli rRNA inh,RAD52 inh,AlphaScreen art
COc1ccc(N(CC(=O)NCCSc2ccccn2)S(C)(=O)=O)cc1,127,n,x,n,n,n
COc1ccc(S(=O)(=O)Nc2cccc3c2O[C@H](CN(C)C(=O)Nc2c(C)noc2C)[C@H](C)CN([C@H](C)CO)C3=O)cc1,x,n,n,n,n,x
Cc1ccccc1-c1ccc(C2[C@@H]3CN(C(=O)C4CCC4)C[C@H]2N3)cc1 (some centres undefined),x,x,x,n,x,x
Cc1cc(Sc2nnc(N)s2)c2ccccc2n1,n,n,n,n,n,x
C[C@@H](NC(=O)C[C@H]1C=C[C@H](NC(=O)C2CCOCC2)[C@@H](CO)O1)c1ccccc1,x,n,n,n,n,x
O=C(C=Cc1ccccc1)c1cc(Br)ccc1O,54,n,n,n,n,n
COC(=O)c1cccc(C(=O)N2CCCC(C(=O)c3ccccc3OC)C2)c1 (centres undefined),n,n,n,n,n,x
Cc1cc(NCCCn2ccnc2)n2ncc(-c3ccc(Cl)cc3)c2n1,n,x,x,x,x,x
CCc1ccc(N2CN=c3s/c(=C\c4ccccc4)c(=O)n3C2)cc1,61,n,n,n,n,n
CNc1ccc(Br)cc(C(=O)/C=C/c2cccc(OC)c2OC)c1=O,51,x,x,x,x,n
CC1CC(C)CN(C(=O)C2CCN(S(=O)(=O)c3cccs3)CC2)C1 (centres undefined),50,n,n,x,n,n
O=C(CSc1nnc(-c2ccc(Cl)cc2)n1Cc1ccco1)c1cccs1,n,x,x,x,x,x
CO[C@H]1CN(C)C(=O)c2cc(NC(=O)NC(C)C)ccc2OC[C@@H](C)N(Cc2ccccc2)C[C@H]1C,x,n,n,n,n,x
Cn1c(SCC(=O)Nc2ccc3c(c2)OCCO3)nnc1-c1ccncc1,77,n,n,n,n,n
CO[C@@H]1CN(C)C(=O)c2ccc(NC(=O)Cc3ccccc3)cc2OC[C@H](C)NC[C@@H]1C,x,n,n,n,n,x
Cc1csc(SCC(=O)Nc2ccc3c(c2)OCCO3)n1,62,n,n,n,n,n
COc1ccc(/C=N/Nc2nnc(C)n2N)cc1OC,111,n,n,n,n,n
CN(C)C(=O)[C@@H]1[C@@H](CO)[C@@H]2Cn3c(ccc(-c4ccccc4)c3=O)[C@H]1N2Cc1ccccn1,x,x,x,n,x,x
C=CCn1c(-c2ccc(OC)cc2)nc2nc3ccccc3nc21,67,x,x,x,x,n
NS(=O)(=O)c1cccc(NC(=O)COC(=O)CSCc2ccccc2)c1,n,n,n,n,n,x
COc1cccc(-c2nn3c(-c4ccco4)nnc3s2)c1,90,x,x,x,x,n
COc1cc(N)c2ncccc2c1Br,152,93,n,n,n,n
Oc1ccc(-c2cn3c(n2)SCC3)cc1O,105,x,x,x,x,8.1µM
CNC[C@H]1Oc2c(NS(C)(=O)=O)cccc2C(=O)N(C)C[C@H]1C,x,x,x,n,x,x
CCCc1cc(=O)[nH]c(SCc2cc(=O)oc3cc(C)c(C(C)C)cc23)n1,78,n,n,x,n,n
SMILES,NSD2 inh,CASP6 VEID inh,AF4-AF9 inh,Ecoli rRNA inh,RAD52 inh,AlphaScreen art
Cc1ccc(S(=O)(=O)Nc2cccc3c2O[C@H](CN(C)C(=O)Nc2c(C)noc2C)[C@@H](C)CN([C@@H](C)CO)C3=O)cc1,x,x,n,n,n,x
CCn1cc(/C=N\NC(=O)C2(C)CC2(Cl)Cl)c(C)n1 (centres undefined),63,x,x,x,x,n
O=C(C[C@@H]1CC[C@@H]2[C@H](COC[C@@H](O)CN2Cc2cccc(-c3ccncc3)c2)O1)N1CCOCC1,x,n,n,n,n,x
COc1ccc(C2C(C(=O)/C=C/c3ccco3)=C(O)C(=O)N2CCN2CCOCC2)cc1OC (centres undefined),72,n,n,n,n,n
O=C1NCCC12C(=O)Nc1ccccc12 (centres undefined),x,n,n,x,n,x
O=C(CN1CCOCCOCCN(CC(=O)Nc2ccccc2)CCOCC1)Nc1ccccc1,166,x,x,x,x,n
CO[C@H]1CN(C)C(=O)c2cc(NC(C)=O)ccc2OC[C@H](C)N(CCc2ccccc2)C[C@@H]1C,x,n,n,n,n,x
Cc1ccc(NC(=O)c2ccc(CSc3ccccn3)cc2)cc1,n,x,x,x,x,x
CCCN1C[C@H](C)[C@H](OC)CN(C)C(=O)c2cc(NS(C)(=O)=O)ccc2OC[C@@H]1C,x,x,x,n,x,x
COc1ccc(C2C(C(=O)c3ccco3)=C(O)C(=O)N2CC2CCCO2)cc1OC (centres undefined),62,n,n,n,n,n
O=C(C[C@@H]1C=C[C@H](NC(=O)Nc2ccc3c(c2)OCO3)[C@H](CO)O1)NCc1ccc2c(c1)OCO2,x,n,n,n,n,x
CC1CN(Cc2c(O)ccc3c(=O)c(-c4ccccc4Cl)coc23)CC(C)O1 (centres undefined),61,n,n,n,n,n
CSc1ncccc1C(=O)OCC(=O)N1CC2(C)CC1CC(C)(C)C2 (centres undefined),53,n,n,n,n,n
CCNC(=O)C[C@H]1CC[C@H]2[C@H](COc3ccc(NC(=O)Nc4cccc(C)c4)cc3C(=O)N2C)O1,x,n,n,n,n,x
O=C1OC(c2ccccc2)c2ccccc21 (centres undefined),n,n,n,n,n,x
Cc1noc(C)c1S(=O)(=O)Nc1ccc2c(c1)C(=O)N([C@H](C)CO)C[C@H](C)[C@@H](CN(C)C(=O)Nc1cccc3ccccc13)OCCCC[C@H](C)O2,x,n,n,n,n,x
CNCCCC12CCC(c3ccccc31)c1ccccc12,84,n,n,n,n,n
COc1ccc(S(=O)(=O)Nc2ccc3c(c2)C(=O)N([C@H](C)CO)C[C@@H](C)[C@H](CN(C)S(=O)(=O)c2cccs2)OCCCC[C@H](C)O3)cc1,x,n,n,n,n,x
CCCC(C(=O)NC(C)(C)C)N(CC1CCCO1)C(=O)CNS(=O)(=O)c1ccc(F)cc1 (centres undefined),83,n,n,n,n,n
Cc1ccccc1N1CC(C(=O)Nc2ccc(S(=O)(=O)N3CCOCC3)cc2)CC1=O (centres undefined),85,n,n,n,n,n
Cc1cccc(C2Nc3cccc4cccc(c34)N2)c1,n,n,n,n,n,x
COc1cc(OC)c([N+](=O)[O-])cc1/C=N/NC(=O)c1ccncc1,81,n,n,n,n,n
C[C@@H]1CN([C@H](C)CO)S(=O)(=O)c2ccc(C#C[C@@H](C)O)cc2O[C@@H]1CN(C)C(=O)c1ccccc1,x,n,n,n,n,x
COc1cccc(S(=O)(=O)N2CCC3(CC2)CN(C(=O)Nc2cccc(F)c2)[C@@H](CO)c2[nH]c4cc(OC)ccc4c23)c1,x,n,n,n,n,x
c1ccc(-c2nc(N3CCOCC3)c3ccccc3n2)nc1,64,x,x,x,x,n
Cc1ccc(S(=O)(=O)N2CCCCC2C(=O)N2CCN(C)CC2)cc1 (centres undefined),n,x,x,x,x,x
COc1ccc(S(=O)(=O)N2CCCCC2)cc1NC(=O)c1cccnc1SC,n,n,n,n,n,x
